These results are taken from the supplement of paper PMC3334620.

Whole data set: some 33,000 sequences, median “E-score (-0.5 to 0.5)” near -0.021, cut for the highest 2% near 0.32. The full list was thinned out, with the highest values kept by preference.

In this test the target is T1, Zap1 (UniProt P47043).
T1 sequence: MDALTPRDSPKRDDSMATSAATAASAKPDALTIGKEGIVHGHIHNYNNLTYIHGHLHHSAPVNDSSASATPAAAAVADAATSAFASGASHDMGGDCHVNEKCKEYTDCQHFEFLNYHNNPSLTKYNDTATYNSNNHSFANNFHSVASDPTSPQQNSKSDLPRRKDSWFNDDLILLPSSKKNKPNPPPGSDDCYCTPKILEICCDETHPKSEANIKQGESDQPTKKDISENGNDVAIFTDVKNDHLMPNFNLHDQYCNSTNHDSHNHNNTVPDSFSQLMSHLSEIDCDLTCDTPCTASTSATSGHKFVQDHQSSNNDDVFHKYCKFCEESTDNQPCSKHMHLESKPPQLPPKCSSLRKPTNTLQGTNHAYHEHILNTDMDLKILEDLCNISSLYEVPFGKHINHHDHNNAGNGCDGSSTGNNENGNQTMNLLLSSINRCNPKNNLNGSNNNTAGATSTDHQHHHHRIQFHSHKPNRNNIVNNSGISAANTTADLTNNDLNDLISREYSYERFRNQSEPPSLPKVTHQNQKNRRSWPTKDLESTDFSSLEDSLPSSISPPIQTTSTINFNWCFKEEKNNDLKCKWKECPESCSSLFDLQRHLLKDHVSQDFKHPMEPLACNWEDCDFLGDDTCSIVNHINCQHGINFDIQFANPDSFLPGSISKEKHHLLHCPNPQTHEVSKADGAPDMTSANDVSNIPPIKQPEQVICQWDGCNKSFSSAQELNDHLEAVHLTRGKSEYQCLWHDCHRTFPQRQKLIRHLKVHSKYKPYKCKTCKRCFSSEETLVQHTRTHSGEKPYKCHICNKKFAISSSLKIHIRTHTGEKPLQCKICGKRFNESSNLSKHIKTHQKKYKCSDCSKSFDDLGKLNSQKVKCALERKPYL
Nature of the test: PBM E-score (8-mer binding enrichment) (E-score (-0.5 to 0.5)); higher = stronger / more preferred TF binding. The settings on record: protein concentration: 200 nM; construct: GST-full length. Here is the method:
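Universal 'all 10-mer' protein binding microarrays (Agilent AMADID 015681) probed with GST-tagged S. cerevisiae TFs (full-length or DBD) made by in vitro transcription/translation (PURExpress), about 100-200 nM. Bound TF was detected with fluorescent anti-GST. Each ungapped 8-mer (which stands for itself and its reverse complement) is scored by the PBM enrichment score (E-score), a modified Wilcoxon-Mann-Whitney statistic from -0.5 to +0.5, computed with the Universal PBM Analysis Suite. Scale: above 0.35 generally sequence-specific binding.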
In the case of ACATTCGT, the “PBM E-score” value was found to be -0.0131.

AACGAGAG: the “PBM E-score” value was -0.138.

For AAGGGTAA, the “PBM E-score” value was found to be 0.393.

Regarding GGTCCTCA, the “PBM E-score” value was 0.0332.

Take GCTGTGGA: the “PBM E-score” value was -0.0748.

Take AGGCTGTC: the “PBM E-score” value is -0.202.

Regarding CAGATACA, the “PBM E-score” value is 0.0912.

Regarding CCCCACCG, the “PBM E-score” value was 0.163.

For ACCCTGGG, the “PBM E-score” value was 0.376.

For AACCTTTC, the “PBM E-score” value is 0.324.

As for CAACCCGC, the “PBM E-score” value came to 0.251.

Turning to AAGCTTGT, the “PBM E-score” value came out at 0.15.

ACCCCACC: the “PBM E-score” value came out at 0.419.

Regarding GTGGTAAA, the “PBM E-score” value worked out at -0.0285.

Turning to ATGACCTG, the “PBM E-score” value amounted to 0.303.

For CACCTCGG, the “PBM E-score” value is 0.0517.

For ATGTCATC, the “PBM E-score” value is -0.123.

For CATAACAA, the “PBM E-score” value came out at 0.179.

Regarding AAAGGTGG, the “PBM E-score” value came to 0.158.

On to ACACCAGT, for which the “PBM E-score” value amounted to -0.0248.

With TAAGCGCA, the “PBM E-score” value is -0.0722.

As to CTTAGGGC, the “PBM E-score” value was found to be 0.0876.

As for GCAACCAA, the “PBM E-score” value was 0.231.

With CATGGGAG, the “PBM E-score” value was 0.0124.

On to TCTAACCA, for which the “PBM E-score” value was found to be 0.231.

On to CGAATTCG, for which the “PBM E-score” value is -0.233.

Turning to CAGCATGG, the “PBM E-score” value was -0.00544.

As to GCTAAAAC, the “PBM E-score” value is 0.0736.

GAAATCGA: the “PBM E-score” value is -0.0672.

Turning to AAGGTTCT, the “PBM E-score” value is 0.327.

In the case of CAAAGTGC, the “PBM E-score” value is -0.0833.

ATCCTGAG: the “PBM E-score” value was -0.0542.

Consider ACACTTGG, for which the “PBM E-score” value is 0.0219.

In the case of ATTAATAG, the “PBM E-score” value is 0.195.

With AGGGTTAG, the “PBM E-score” value came to 0.431.

GTACCGCA: the “PBM E-score” value was 0.383.

CTGAGCCC: the “PBM E-score” value is -0.179.

Turning to ACGATGGA, the “PBM E-score” value is 0.00241.

ATACAGAA: the “PBM E-score” value is 0.0186.

As to ATCCCTTA, the “PBM E-score” value is 0.0364.

CGGGTTAG: the “PBM E-score” value was 0.0706.

Regarding TCCAAGAA, the “PBM E-score” value amounted to -0.0864.

GGAGGTTA: the “PBM E-score” value stood at 0.36.

As for AGCAATGG, the “PBM E-score” value was -0.133.

For CCCAAGAC, the “PBM E-score” value is -0.045.

Consider ACCCCTCA, for which the “PBM E-score” value is 0.267.

As to GTAACCGA, the “PBM E-score” value is 0.346.

Regarding GCTTGACC, the “PBM E-score” value worked out at 0.214.

As to AACTACCT, the “PBM E-score” value was 0.286.

Turning to ATTGCGGG, the “PBM E-score” value is 0.11.

As for CTTGGTTC, the “PBM E-score” value is 0.232.

For GTTAACTA, the “PBM E-score” value is 0.263.

Take GTTGGTTA: the “PBM E-score” value worked out at 0.316.

On to ACGGTACT, for which the “PBM E-score” value amounted to 0.0886.

Turning to AAAGGTCG, the “PBM E-score” value turned out to be 0.323.

Regarding GCGTTACA, the “PBM E-score” value was 0.126.

In the case of AATGAAGT, the “PBM E-score” value is 0.0905.

GATAACCA: the “PBM E-score” value was 0.426.

In the case of GCCCACCA, the “PBM E-score” value amounted to -0.217.

On to ACCCTGTC, for which the “PBM E-score” value was 0.193.

As for AAGTGGCC, the “PBM E-score” value turned out to be 0.0931.

Take AACCTCGG: the “PBM E-score” value came out at 0.302.

Regarding AAAGGGAA, the “PBM E-score” value was -0.0936.

Take AAACCTTA: the “PBM E-score” value was 0.288.

Consider ACCTTGAC, for which the “PBM E-score” value is 0.266.

Consider GAGTCTTA, for which the “PBM E-score” value came to -0.368.

Turning to CCTGTTGC, the “PBM E-score” value is 0.0211.

With AAAAGGGC, the “PBM E-score” value amounted to 0.149.

With CAACTAAC, the “PBM E-score” value was 0.21.

Consider GAACCCTA, for which the “PBM E-score” value was 0.272.

For AAGTTAGT, the “PBM E-score” value was found to be -0.0228.

Regarding GGCGGTTA, the “PBM E-score” value stood at 0.324.

In the case of CCGTAACC, the “PBM E-score” value turned out to be 0.471.

Turning to CCTCGACC, the “PBM E-score” value came out at -0.056.

With ATAGGGTA, the “PBM E-score” value is 0.38.

Take ACTACCCT: the “PBM E-score” value is 0.445.

For AGCAATGC, the “PBM E-score” value is -0.0926.

As for ACATAGCC, the “PBM E-score” value stood at -0.0651.

Consider AGACGGGC, for which the “PBM E-score” value was -0.112.

For ATAAGGTC, the “PBM E-score” value amounted to 0.184.

Regarding CCAGGTTA, the “PBM E-score” value worked out at 0.382.

Consider GATGGCAA, for which the “PBM E-score” value was -0.0776.

Take AATGTTAA: the “PBM E-score” value was -0.132.

For CGTACCCA, the “PBM E-score” value stood at -0.0471.

As to GCAGGTCA, the “PBM E-score” value is 0.194.

For the sequence ATAACCAG, the “PBM E-score” value was determined as 0.436.

Take GGGTTAAC: the “PBM E-score” value stood at 0.403.

As to AACCATGA, the “PBM E-score” value was determined as 0.357.

On to TCCCTTCA, for which the “PBM E-score” value was -0.0499.

GCTATCGA: the “PBM E-score” value is -0.0297.

GGATACCA: the “PBM E-score” value worked out at 0.17.

GAAGGTAA: the “PBM E-score” value was found to be 0.319.

Consider CAAGGGCA, for which the “PBM E-score” value is -0.182.

As for ACCCTCTC, the “PBM E-score” value worked out at 0.121.

GCTTTACA: the “PBM E-score” value came out at -0.0896.

ATTGGGAG: the “PBM E-score” value was determined as -0.0694.

As for CACGGGGA, the “PBM E-score” value turned out to be -0.219.

For ACCTACTA, the “PBM E-score” value is 0.113.

Regarding ACCGCAAA, the “PBM E-score” value was 0.205.

For the sequence AACCCCTG, the “PBM E-score” value worked out at 0.347.

In the case of ACCCGAAT, the “PBM E-score” value was found to be 0.254.

As for AAGCACTC, the “PBM E-score” value was found to be -0.146.

Turning to ACCCCCTA, the “PBM E-score” value is -0.354.

With ATAACCAA, the “PBM E-score” value was 0.437.

AATGGTTC: the “PBM E-score” value amounted to 0.246.

Take AACCTAGT: the “PBM E-score” value was 0.161.

ACCAGGGA: the “PBM E-score” value is -0.00163.

On to TCCTTAAA, for which the “PBM E-score” value is 0.15.

With CCATGACG, the “PBM E-score” value came to 0.0693.

Take TAACCTTA: the “PBM E-score” value stood at 0.39.

Turning to CCAAAAAG, the “PBM E-score” value was 0.248.

With GCTTTAAC, the “PBM E-score” value is 0.186.

Turning to ACCCCTTG, the “PBM E-score” value is 0.279.
